Experimental data published in PubChem BioAssay (Tox21).
The source made the active and inactive calls. Where a call stands in place of a potency, no number is given. Calls come from the whole dose curve.

biological target: Muscarinic acetylcholine receptor M1 (Homo sapiens) (UniProt P11229); assay: Cholinergic receptor muscarinic 1 (CHRM1) small molecule agonists, cell-based qHTS assay (AID 1963589); settings: CHRM1-CHO cells, agonist mode, calcium flux fluorescence; series mostly up to 76.8 µM; note: nearly all actives have a fitted effect of over 35% in size
Sequence (P11229 whole entry, looked up): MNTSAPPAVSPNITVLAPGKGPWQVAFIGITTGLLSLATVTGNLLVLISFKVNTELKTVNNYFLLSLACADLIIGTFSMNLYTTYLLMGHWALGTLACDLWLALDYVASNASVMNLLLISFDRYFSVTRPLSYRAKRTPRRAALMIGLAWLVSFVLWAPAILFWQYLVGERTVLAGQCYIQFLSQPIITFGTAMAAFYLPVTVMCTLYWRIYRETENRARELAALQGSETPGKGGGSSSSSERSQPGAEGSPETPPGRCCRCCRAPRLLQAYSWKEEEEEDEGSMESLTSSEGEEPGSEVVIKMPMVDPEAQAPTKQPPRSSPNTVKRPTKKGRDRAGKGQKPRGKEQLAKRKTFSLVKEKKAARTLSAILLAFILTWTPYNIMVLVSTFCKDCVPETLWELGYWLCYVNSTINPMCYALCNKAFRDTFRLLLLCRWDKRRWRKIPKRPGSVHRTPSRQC
Excerpt: National Center for Advancing Translational Sciences [NCATS]
Division of Preclinical Innovation [DPI]
U.S. Environmental Protection Agency [EPA]
National Institutes of Environmental Health Sciences [NIEHS]
National Toxicology Program [NTP]
U.S. Food and Drug Administration [FDA]
The CHRM1 is a muscarinic receptor. This receptor plays a crucial role in learning and memory processes and has long been identified as a promising therapeutic target for the improvement of cognitive decline in Alzheimer's disease (AD). The CHRM1-CHO cell line stably expressing human muscarinic acetylcholine receptor M1 (CHRM1) can be used for screening agonists and antagonists of interactions between CHRM1 and its ligands. The CHRM1-CHO Calcium Flux Assay is a homogeneous fluorescence-based assay for detecting the intracellular calcium level using FDSS kinetic plate reader system.
CHRM1-CHO cells were dispensed at 1000 cells/3uL/well in 1536-well black-clear bottom plates using a Multidrop Dispenser. After the assay plates were incubated at a 37 C/5% CO2 incubator for 18 h, 3 uL of Dye Loading Buffer was transferred to the assay plate by a Flying Reagent Dispenser. The assay plates were incubated at 37 C for 1h. For agonist mode, 23 nL of compounds dissolved in DMSO, positive controls or DMSO only was transferred to the assay plate by a pin tool. […] Each test compound was measured at 15 concentrations in three independent runs.

| Compound | Potency |
| --- | --- |
| CC(C)=CCl | inactive |
| O=C=Nc1ccc(Cc2ccc(N=C=O)cc2)cc1 | inactive |
| c1cnc2c(c1)ccc1cccnc12 | inactive |
| CCCCCCCCCCCCCCCO | inactive |
| CCCCCCOCCO | inactive |
| CCCCCCCCCCCCOC(=O)c1cc(O)c(O)c(O)c1 | inactive |
| CC(C)CC(C)CC(O)CC(C)C (stereo not given) | inactive |
| CCC(=O)OC/C=C/c1ccccc1 | inactive |
| NNc1ccc(C(=O)O)cc1 | inactive |
| C=CCNC(N)=S | inactive |
| CCCCOCCOCCOC(C)=O | inactive |
| COc1c(Cl)c(Cl)c(Cl)c(Cl)c1Cl | inactive |
| COCCCN | inactive |
| CC(=O)Nc1ccc(C(=O)O)cc1 | inactive |
| Nc1cccc(N)c1 | inactive |
| COC(=O)CCCCC(=O)OC | inactive |
| CC(=O)OC/C=C(C)/C=C/C=C(C)/C=C/C1=C(C)CCCC1(C)C | inactive |
| CCCCC(C=O)CC (stereo not given) | inactive |
| CCCCNC(N)=O | inactive |
| c1ccc(OCCOc2ccccc2)cc1 | inactive |

| Compound | Potency |
| --- | --- |
| CCOC(=O)C(C#N)=C(c1ccccc1)c1ccccc1 | inactive |
| COc1ccccc1[N+](=O)[O-] | inactive |
| COc1ccc(NC(C)=O)cc1N | inactive |
| OC[C@H]1O[C@H](O[C@]2(CCl)O[C@H](CCl)[C@@H](O)[C@@H]2O)[C@H](O)[C@@H](O)[C@H]1Cl | inactive |
| O=C(O)c1ccc(C(=O)O)cc1 | inactive |
| CCN(CC)C(=O)c1cccc(C)c1 | inactive |
| CC1(C)C(=O)N(Cl)C(=O)N1Cl | inactive |
| CN(C)C(=O)Nc1ccc(Cl)c(Cl)c1 | inactive |
| Cc1cccc(C)c1O | inactive |
| COC(=O)c1ccc(C=O)cc1 | inactive |
| Cc1cc(C2(c3cc(C)c(O)cc3C)OS(=O)(=O)c3ccccc32)c(C)cc1O | inactive |
| O=C(O)c1ccc2c(c1)C(=O)OC2=O | inactive |
| C[Si](C)(C)O[Si](C)(C)C | inactive |
| NC(=O)/N=N/C(N)=O | inactive |
| O=C(O)C(=O)O | inactive |
| NCCOCCO | inactive |
| CCCC(C)=O | inactive |
| CN(C)C | inactive |
| O=C(O)/C=C\C(=O)O | inactive |
| Nc1ccc(Nc2ccccc2)cc1 | inactive |
